PubChem BioAssay AID1159580 (chemical genetic matrix, 2015)
Among all 5,500 compounds or so, about 2,000 (36%) were called active. Roughly 18% stayed inconclusive and do not appear here. No stated cut-off is given here; in the data, active means normalized growth mostly below about 0.91 (no sharp cut-off); inconclusive means no clear call, values can overlap the other calls; inactive means mostly above about 0.92. Some of the results follow.

Assay: chemical genetic growth profiling, strain panel (AID 1159580);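 further: tested at 20 µM; growth read once vehicle control cultures reached saturation at 30 °C; 1 = growth at the plate median or of vehicle wells; lower values mean less growth of the strain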
Conditions: growth OD

Measured: normalized growth

C=CCCCCCCCCCCCC(O)CC(O)COC(C)=O (stereo not given) (tested in a mixture with another compound)
active: S. cerevisiae deletion strains, locus YBR009C, strain hhf1, active compounds read low 0.798 | S. cerevisiae deletion strains, locus YBR021W, strain FUR4, active compounds read low 0.78 | S. cerevisiae deletion strains, locus YBR023C, strain chs3, active compounds read low 0.891 | S. cerevisiae deletion strains, locus YCL011C, strain gbp2, active compounds read low 0.866 | S. cerevisiae deletion strains, locus YCL016C, strain dcc1, active compounds read low 0.907 | S. cerevisiae deletion strains, locus YDL074C, strain BRE1, active compounds read low 0.723 | S. cerevisiae deletion strains, locus YDL192W, strain arf1, active compounds read low 0.875 | S. cerevisiae deletion strains, locus YDR101C, strain arx1, active compounds read low 0.886 | S. cerevisiae deletion strains, locus YDR318W, strain mcm21, active compounds read low 0.911 | S. cerevisiae deletion strains, locus YDR392W, strain spt3, active compounds read low 0.329 | S. cerevisiae deletion strains, locus YDR502C, strain sam2, active compounds read low 0.912 | S. cerevisiae deletion strains, locus YER155C, strain BEM2, active compounds read low 0.646 | S. cerevisiae deletion strains, locus YGL086W, strain mad1, active compounds read low 0.835 | S. cerevisiae deletion strains, locus YGL253W, strain hxk2, active compounds read low 0.847 | S. cerevisiae deletion strains, locus YHR013C, strain ard1, active compounds read low 1.16 [resistant] | S. cerevisiae deletion strains, locus YHR129C, strain ARP1, active compounds read low 0.914 | S. cerevisiae deletion strains, locus YHR142W, strain chs7, active compounds read low 0.714 | S. cerevisiae deletion strains, locus YIL125W, strain kgd1, active compounds read low 0.908 | S. cerevisiae deletion strains, locus YJL095W, strain BCK1 (second series), active compounds read low 0.905 | S. cerevisiae deletion strains, locus YJL129C, strain trk1, active compounds read low 0.802 | S. cerevisiae deletion strains, locus YJL164C, strain tpk1, active compounds read low 0.832 | S. cerevisiae deletion strains, locus YJL166W, strain qcr8, active compounds read low 0.836 | S. cerevisiae deletion strains, locus YKL009W, strain mrt4, active compounds read low 0.864 | S. cerevisiae deletion strains, locus YKR001C, strain vps1, active compounds read low 0.817 | S. cerevisiae deletion strains, locus YLR027C, strain aat2, active compounds read low 0.921 | S. cerevisiae deletion strains, locus YLR221C, strain rsa3, active compounds read low 0.806 | S. cerevisiae deletion strains, locus YLR258W, strain gsy2, active compounds read low 0.906 | S. cerevisiae deletion strains, locus YLR262C, strain YPT6 (second series), active compounds read low 0.823 | S. cerevisiae deletion strains, locus YLR320W, strain mms22, active compounds read low 0.823 | S. cerevisiae deletion strains, locus YLR371W, strain rom2, active compounds read low 0.874 | S. cerevisiae deletion strains, locus YLR418C, strain cdc73, active compounds read low 0.684 | S. cerevisiae deletion strains, locus YML032C, strain rad52, active compounds read low 0.88 | S. cerevisiae deletion strains, locus YML120C, strain ndi1, active compounds read low 0.899 | S. cerevisiae deletion strains, locus YMR205C, strain PFK2, active compounds read low 0.826 | S. cerevisiae deletion strains, locus YNL071W, strain lat1, active compounds read low 0.762 | S. cerevisiae deletion strains, locus YNL233W, strain BNI4, active compounds read low 0.845 | S. cerevisiae deletion strains, locus YNL298W, strain CLA4, active compounds read low 0.824 | S. cerevisiae deletion strains, locus YNL307C, strain MCK1, active compounds read low 0.56 | S. cerevisiae deletion strains, locus YNR052C, strain pop2, active compounds read low 0.898 | S. cerevisiae deletion strains, locus YOL147C, strain pex11, active compounds read low 0.917 | S. cerevisiae deletion strains, locus YOR061W, strain CKA2, active compounds read low 0.672 | S. cerevisiae deletion strains, locus YOR083W, strain WHI5, active compounds read low 0.873 | S. cerevisiae deletion strains, locus YOR184W, strain ser1, active compounds read low 0.446 | S. cerevisiae deletion strains, locus YOR270C, strain vph1, active compounds read low 0.699 | S. cerevisiae deletion strains, locus YPL051W, strain arl3, active compounds read low 0.88 | S. cerevisiae deletion strains, locus YPL078C, strain atp4, active compounds read low 0.882 | S. cerevisiae deletion strains, locus YPR163C, strain tif3, active compounds read low 0.898 | S. cerevisiae deletion strains, locus YPR167C, strain met16, active compounds read low 0.905 | S. cerevisiae deletion strains, strain wtn01, active compounds read low 0.866 | S. cerevisiae strains, strain wild type, active compounds read low 0.796
inactive: S. cerevisiae deletion strains, locus YAL013W, strain DEP1, active compounds read low 0.943 | S. cerevisiae deletion strains, locus YAL021C, strain ccr4, active compounds read low 1.01 | S. cerevisiae deletion strains, locus YAL026C, strain drs2, active compounds read low 0.937 | S. cerevisiae deletion strains, locus YAL030W, strain snc1, active compounds read low 0.963 | S. cerevisiae deletion strains, locus YBL061C, strain skt5, active compounds read low 0.95 | S. cerevisiae deletion strains, locus YBR171W, strain sec66, active compounds read low 0.946 | S. cerevisiae deletion strains, locus YBR229C, strain ROT2, active compounds read low 1 | S. cerevisiae deletion strains, locus YBR231C, strain swc5, active compounds read low 0.971 | S. cerevisiae deletion strains, locus YBR279W, strain paf1, active compounds read low 0.949 | S. cerevisiae deletion strains, locus YCL029C, strain bik1, active compounds read low 0.951 | S. cerevisiae deletion strains, locus YCL061C, strain MRC1, active compounds read low 0.936 | S. cerevisiae deletion strains, locus YCL069W, strain vba3, active compounds read low 0.963 | S. cerevisiae deletion strains, locus YCR088W, strain abp1, active compounds read low 0.978 | S. cerevisiae deletion strains, locus YDL005C, strain med2, active compounds read low 0.955 | S. cerevisiae deletion strains, locus YDL035C, strain GPR1, active compounds read low 0.907 | S. cerevisiae deletion strains, locus YDL040C, strain nat1, active compounds read low 0.967 | S. cerevisiae deletion strains, locus YDL101C, strain DUN1, active compounds read low 0.983 | S. cerevisiae deletion strains, locus YDL134C, strain PPH21, active compounds read low 0.892 | S. cerevisiae deletion strains, locus YDL185W, strain tfp1, active compounds read low 1.01 | S. cerevisiae deletion strains, locus YDR001C, strain nth1, active compounds read low 0.967 | S. cerevisiae deletion strains, locus YDR069C, strain doa4, active compounds read low 1.02 | S. cerevisiae deletion strains, locus YDR137W, strain rgp1, active compounds read low 0.882 | S. cerevisiae deletion strains, locus YDR150W, strain NUM1, active compounds read low 1.02 | S. cerevisiae deletion strains, locus YDR159W, strain sac3, active compounds read low 0.947 | S. cerevisiae deletion strains, locus YDR162C, strain NBP2, active compounds read low 0.999 | S. cerevisiae deletion strains, locus YDR195W, strain ref2 0.875 | S. cerevisiae deletion strains, locus YDR297W, strain sur2, active compounds read low 0.962 | S. cerevisiae deletion strains, locus YDR334W, strain swr1, active compounds read low 0.993 | S. cerevisiae deletion strains, locus YDR335W, strain msn5, active compounds read low 0.969 | S. cerevisiae deletion strains, locus YDR388W, active compounds read low 0.991 | S. cerevisiae deletion strains, locus YEL003W, strain gim4, active compounds read low 0.95 | S. cerevisiae deletion strains, locus YEL037C, strain rad23, active compounds read low 0.966 | S. cerevisiae deletion strains, locus YEL061C, strain CIN8 (second series), active compounds read low 0.971 | S. cerevisiae deletion strains, locus YER015W, strain faa2, active compounds read low 0.982 | S. cerevisiae deletion strains, locus YER016W, strain bim1, active compounds read low 0.981 | S. cerevisiae deletion strains, locus YER110C, active compounds read low 0.995 | S. cerevisiae deletion strains, locus YER111C, strain swi4, active compounds read low 0.947 | S. cerevisiae deletion strains, locus YER155C, strain BEM2 (second series), active compounds read low 0.877 | S. cerevisiae deletion strains, locus YER167W, strain BCK2, active compounds read low 0.979 | S. cerevisiae deletion strains, locus YFR010W, strain ubp6, active compounds read low 0.974 | S. cerevisiae deletion strains, locus YGL078C, strain dbp3, active compounds read low 0.933 | S. cerevisiae deletion strains, locus YGL167C, strain pmr1, active compounds read low 0.966 | S. cerevisiae deletion strains, locus YGL173C, strain kem1, active compounds read low 0.941 | S. cerevisiae deletion strains, locus YGL227W, strain vid30, active compounds read low 0.969 | S. cerevisiae deletion strains, locus YGL240W, strain doc1, active compounds read low 0.952 | S. cerevisiae deletion strains, locus YGL248W, strain PDE1, active compounds read low 0.89 | S. cerevisiae deletion strains, locus YGR135W, strain pre9, active compounds read low 0.971 | S. cerevisiae deletion strains, locus YGR229C, strain SMI1, active compounds read low 0.838 | S. cerevisiae deletion strains, locus YGR252W, strain gcn5, active compounds read low 0.782 | S. cerevisiae deletion strains, locus YHR027C, strain rpn1, active compounds read low 0.964 | S. cerevisiae deletion strains, locus YHR030C, strain SLT2, active compounds read low 1.01 | S. cerevisiae deletion strains, locus YHR079C, strain IRE1 (second series), active compounds read low 0.993 | S. cerevisiae deletion strains, locus YHR094C, strain hxt1, active compounds read low 0.992 | S. cerevisiae deletion strains, locus YHR200W, strain rpn10, active compounds read low 0.938 | S. cerevisiae deletion strains, locus YIL066C, strain RNR3, active compounds read low 0.921 | S. cerevisiae deletion strains, locus YIL073C, strain SPO22, active compounds read low 1.05 | S. cerevisiae deletion strains, locus YIR030C, strain dcg1, active compounds read low 0.972 | S. cerevisiae deletion strains, locus YJL092W, strain hpr5, active compounds read low 0.973 | S. cerevisiae deletion strains, locus YJL095W, strain BCK1, active compounds read low 0.827 | S. cerevisiae deletion strains, locus YJL115W, strain asf1, active compounds read low 0.953 | S. cerevisiae deletion strains, locus YJL134W, strain LCB3, active compounds read low 1.02 | S. cerevisiae deletion strains, locus YJL154C, strain vps35, active compounds read low 0.965 | S. cerevisiae deletion strains, locus YJL168C, strain set2, active compounds read low 0.992 | S. cerevisiae deletion strains, locus YJL187C, strain SWE1 (second series), active compounds read low 0.967 | S. cerevisiae deletion strains, locus YJL187C, strain SWE1, active compounds read low 0.961 | S. cerevisiae deletion strains, locus YKL068W, active compounds read low 1.01 | S. cerevisiae deletion strains, locus YKL085W, strain MDH1 (second series), active compounds read low 0.943 | S. cerevisiae deletion strains, locus YKL085W, strain MDH1, active compounds read low 0.943 | S. cerevisiae deletion strains, locus YKL160W, strain elf1, active compounds read low 0.923 | S. cerevisiae deletion strains, locus YKR026C, strain gcn3, active compounds read low 0.974 | S. cerevisiae deletion strains, locus YKR091W, strain srl3, active compounds read low 0.975 | S. cerevisiae deletion strains, locus YLL001W, strain dnm1, active compounds read low 0.908 | S. cerevisiae deletion strains, locus YLL026W, active compounds read low 0.968 | S. cerevisiae deletion strains, locus YLL041C, strain sdh2, active compounds read low 0.973 | S. cerevisiae deletion strains, locus YLR039C, strain RIC1, active compounds read low 1.13 | S. cerevisiae deletion strains, locus YLR058C, strain SHM2, active compounds read low 0.947 | S. cerevisiae deletion strains, locus YLR102C, strain apc9, active compounds read low 0.978 | S. cerevisiae deletion strains, locus YLR268W, strain sec22, active compounds read low 0.975 | S. cerevisiae deletion strains, locus YLR342W, strain FKS1 (second series), active compounds read low 0.824 | S. cerevisiae deletion strains, locus YLR342W, strain FKS1, active compounds read low 0.932 | S. cerevisiae deletion strains, locus YLR357W, strain rsc2, active compounds read low 1.02 | S. cerevisiae deletion strains, locus YLR370C, strain arc18, active compounds read low 0.975 | S. cerevisiae deletion strains, locus YLR384C, strain iki3, active compounds read low 0.97 | S. cerevisiae deletion strains, locus YML016C, strain PPZ1, active compounds read low 1.01 | S. cerevisiae deletion strains, locus YML124C, strain tub3, active compounds read low 0.997 | S. cerevisiae deletion strains, locus YMR058W, strain fet3, active compounds read low 0.953 | S. cerevisiae deletion strains, locus YMR078C, strain ctf18, active compounds read low 0.981 | S. cerevisiae deletion strains, locus YMR125W, strain sto1, active compounds read low 0.942 | S. cerevisiae deletion strains, locus YMR129W, active compounds read low 0.978 | S. cerevisiae deletion strains, locus YMR223W, strain ubp8, active compounds read low 0.928 | S. cerevisiae deletion strains, locus YMR231W, strain pep5, active compounds read low 0.966 | S. cerevisiae deletion strains, locus YMR307W, strain GAS1, active compounds read low 0.869 | S. cerevisiae deletion strains, locus YNL067W, strain RPL9B, active compounds read low 0.995 | S. cerevisiae deletion strains, locus YNL209W, strain ssb2, active compounds read low 0.965 | S. cerevisiae deletion strains, locus YNL248C, strain rpa49, active compounds read low 0.99 | S. cerevisiae deletion strains, locus YNL250W, strain rad50, active compounds read low 1.01 | S. cerevisiae deletion strains, locus YNL271C, strain bni1, active compounds read low 0.947 | S. cerevisiae deletion strains, locus YNL322C, strain KRE1 (second series), active compounds read low 0.973 | S. cerevisiae deletion strains, locus YNR049C, strain mso1, active compounds read low 0.969 | S. cerevisiae deletion strains, locus YOL012C, strain htz1 1.44 | S. cerevisiae deletion strains, locus YOR001W, strain rrp6, active compounds read low 0.943 | S. cerevisiae deletion strains, locus YOR069W, strain VPS5, active compounds read low 0.989 | S. cerevisiae deletion strains, locus YOR070C, strain gyp1, active compounds read low 0.935 | S. cerevisiae deletion strains, locus YOR080W, strain dia2, active compounds read low 0.978 | S. cerevisiae deletion strains, locus YOR106W, strain vam3, active compounds read low 0.875 | S. cerevisiae deletion strains, locus YOR136W, strain idh2, active compounds read low 0.973 | S. cerevisiae deletion strains, locus YOR144C, strain elg1, active compounds read low 0.944 | S. cerevisiae deletion strains, locus YOR265W, strain rbl2, active compounds read low 0.937 | S. cerevisiae deletion strains, locus YOR290C, strain snf2, active compounds read low 0.917 | S. cerevisiae deletion strains, locus YOR316C, strain cot1, active compounds read low 0.984 | S. cerevisiae deletion strains, locus YPL106C, strain sse1, active compounds read low 1.06 | S. cerevisiae deletion strains, locus YPL240C, strain hsp82, active compounds read low 0.958 | S. cerevisiae deletion strains, locus YPL241C, strain CIN2, active compounds read low 1 | S. cerevisiae deletion strains, locus YPR119W, strain clb2, active compounds read low 0.982 | S. cerevisiae deletion strains, locus YPR141C, strain kar3, active compounds read low 1.01
